Test results as given in article PMC10163288.
These entries were drawn from the full list. How many sequences the whole screen found active is unknown.

B1: il2ra_site2_2erj_sap_28_mot_3b06bd03f1c6bceadc68eab912867b79_0001_000000296_0001_36_50_H_._HHH_b2_07644_af2_0001_0000200004_0000001_0_0001 (protein)
chain: SSSSSDELKRAYELANALMHLVARNDREEFERISEEFEEIVEKLDSRTAREILESLERLISSSSS
B2: il2ra_site2_2erj_sap_26_mot_6c2800a769814540b5b47941e710ff28_0001_000000197_0001_35_49_H_._HHH_b2_05475_0001_0000200011_0000001_0_0001_af2pred_0001_af2pred (protein)
chain: DDEEYIEMWVELAAKRLGVPSVEVETRNGTLHVTVNGTDEAARRVLLAAELAAKAAGLPFETTEE
B3: il2ra_site1_3nfp_sap_15_mot_HHH_b1_05868_af2_000000129_0001_1_19_H_._HHH_b1_04163_af2_0001_0000300017_0000001_0_0001_af2pred_0001_af2pred (protein)
chain: SSSSSWREKAMEAILRAAELANDEELREELEKLLEKLREEGDPRALREAVKLLKEAAKRLSSSSS
B4: il2ra_site2_3nfp_sap_32_mot_HHH_b1_00050_000000292_0001_22_38_H_._HHH_b2_06764_0001_0000600039_0000001_0_0001 (protein)
chain: SSSSDESEEYFEAAFELVRLALEAGDPEAARRLLEMLELVAESQNDPELQRLVEELEEELSSSSS
B5: il2ra_site1_3nfp_sap_18_mot_ems_3hM_2054_af2_000000130_0001_3_20_H_._HHH_b2_07863_0001_0000600021_0000001_0_0001 (protein)
chain: SRILERFVKIARKRGNPEFARVVEILLEVLEQDPRLKRAIDKILFELVSGKLPPEEAEELAKELK
B6: il2ra_site2_3nfp_normal_mot_HHH_b2_05513_000000198_0001_20_37_H_._52c50354b804bec8c3157ba16786ada3_0001_0001_0001000025_0000001_0_af2pred_0001_1_af2pred_swapped (protein)
chain: DDLEERLRRSAELAGDPHDAVVFFIAFLEYELGDPEEAIELALEVAEELGDPELERIIRELRKLP
B7: il2ra_site2_3nfp_normal_mot_HHH_b1_00239_000000199_0001_23_39_H_._HHH_b2_02904_0001_0000200025_0000001_0 (protein)
chain: SSSSNEEILREAAELLLELLEERGDEEELRELEELLEELKRHGDPELQLELYAVLARIYSSSSSS
B8: il2ra_site1_2b5i_normal_mot_3116615af0ee64d731c1c85d8523bf51_0001_000000216_0001_15_32_H_._HHH_b1_07838_af2_0001_0000100001_0000001_0_af2pred_dldesign_0_af2pred (protein)
chain: SSSSSALEKEVEETLAKADELKAAGKRREALEALEKIHKKLSAADAEDLQEKVEKKAKELSSSSS
B9: il2ra_site1_3nfp_normal_mot_eb5a5eebac1e5153f932cc6c3f4b2787_0001_af2_000000065_0001_18_33_H_._HHH_b2_04044_0002_0000100009_0000001_0 (protein)
chain: SSSSSDEEIRERVEELLEEAKHIPDYREASRLVEEAYRLAAELGDPELSELIYRVMREIVSSSSS
B10: il2ra_site1_3nfp_sap_21_mot_HHH_b2_02066_af2_000000034_0001_1_16_H_._c2845cfc7c062bbeb7cd94dd36b2ebbf_0001_af2_0001_0000100001_0000001_0_0001_af2pred_0001_af2pr … (protein)
chain: SSSEEELQELFKLALELHKKLTNPEARQVVIHAMALVARATRTKDPELERRAREAIEEAEELDSS
B11: il2ra_site2_2erj_normal_mot_HHH_b2_06726_000000006_0001_1_16_H_._HHH_b1_04199_0001_0000300043_0000001_1_af2pred_0001_af2pred (protein)
chain: SSSSSSEYREEIEELIEEARRVDEEEAVALLAEAAFLAVRNKDEEIFREVAELSLELYRRSSSSS
B12: il2ra_site2_3nfp_sap_23_mot_347257a5708f0dc4a322ca97a98db719_0001_1_af2_000000210_0001_36_49_H_._796cb09f51c241c629a2416424e53d75_0001_0001_0000100001_0000001_0 … (protein)
chain: SSSSDKEEERVEELLEELKRLIEEGDEEKARRAFAEAAHLIFELNDSELFARLAELALELWSSSS
B13: il2ra_site1_3nfp_sap_17_mot_HHH_b1_01159_af2_000000107_0001_1_20_H_._HHH_b1_00510_0001_0000100012_0000001_0_0001 (protein)
chain: DEEEIRREIEELLEEDPQEAMQFAMKLAHEAMRNNDPELLRVVLEALLKVTGDPSVKKLLEVARR
B14: il2ra_site1_1z92_normal_mot_HHH_b1_03515_000000289_0001_1_19_H_._HHH_b2_04566_af2_0001_0000100001_0000001_0 (protein)
chain: SSSDEEQARRSLERLVEDAVKLAGLSEEQKEKLEELVEELIERGVDFLEAIKLIDELARELSSSS
B15: il2ra_site1_2b5i_sap_13_mot_HHH_b2_07160_000000135_0001_1_14_H_._HHH_b1_04051_0001_0000500030_0000001_1_0001_af2pred_dldesign_0_af2pred (protein)
chain: SSSSSLGRRRRELLERADKAFKAEDYELLKELLKEVKELVEKTKRKSDKAILKLIEEALEESSSS
B16: il2ra_site2_2erj_sap_21_mot_6ec3e94b46d95805cdcdc10c0c108f03_0001_af2_000000040_0001_36_50_H_._HHH_b2_04396_0001_0000200006_0000001_0_0001 (protein)
chain: SSSSSEWEEAARLSVLLLEAARKNDEELLEELRREAEELIKEIKNPAARRYLEFALRDVERSSSS
B17: il2ra_site1_1z92_sap_19_mot_HHH_b2_03511_af2_000000113_0001_41_54_H_._HHH_b2_01993_af2_0001_0000400041_0000001_0_0001 (protein)
chain: DEAEEVIERAIEAVERGDPEEVRRLLEKLIEHTGDPALRFLLEVLERKLEAGNYKAARAILEKSR
B18: il2ra_site2_3nfp_normal_mot_HHH_b2_04451_000000238_0001_21_37_H_._HHH_b1_08573_0001_0000400020_0000001_0 (protein)
chain: SSSDEEERIEELIELVEELIKEGDRTEALQVLLEASELAAKLGDEELARILLELFLLLQEKSSSS

Molecular target: il2ra, P01589
Assay: yeast display titration

Chain of il2ra, P01589 (P01589 whole entry): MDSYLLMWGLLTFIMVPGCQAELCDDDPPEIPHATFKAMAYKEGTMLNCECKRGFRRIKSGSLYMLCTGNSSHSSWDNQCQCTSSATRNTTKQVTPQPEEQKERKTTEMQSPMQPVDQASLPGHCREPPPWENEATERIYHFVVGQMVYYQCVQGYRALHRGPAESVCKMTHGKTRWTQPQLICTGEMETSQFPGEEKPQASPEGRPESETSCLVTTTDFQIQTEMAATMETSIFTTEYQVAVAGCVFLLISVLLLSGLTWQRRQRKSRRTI

Apparent Kd, inactive:
B1 no binding seen, B2 no binding seen, B3 no binding seen, B4 no binding seen, B5 no binding seen, B6 no binding seen, B7 no binding seen, B8 no binding seen, B9 no binding seen, B10 no binding seen, B11 no binding seen, B12 no binding seen, B13 no binding seen, B14 no binding seen, B15 > 487 nM, B16 no binding seen, B17 no binding seen, B18 no binding seen
